From PubChem BioAssay
For some assays here: Entries with a potency or affinity are not part of this list. Activity calls are given as the source filed them.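 How the source made its calls, unless noted: active means primary screen inhibitor hit that blocks the TRPC4 channel at some tested dose, yielding a dose curve; inactive means the rest.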

How the values were obtained:
[1] = test system: TRPC4 beta (transient receptor potential cation channel C4), mouse; assay: activators of mouse TRPC4 channel, confirmation, cell-based, Fluo4 calcium, HEK293 TRPC4beta/mu-opioid, duplicates, 10 µM (AID 2426;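 active means fluorescence ratio normalized to control raised more than 50% in primary screen plus both repeat runs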); conditions: Fluo4 calcium fluorescence, at 10 µM; active compounds read high
[2] = test system: transient receptor potential cation channel C4 beta (TRPC4), mouse; assay: activators of mouse TRPC4 channel, confirmation, cell-based, second round, Fluo4, HEK293 TRPC4beta/mu-opioid, 1 µM (AID 2461;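 active means primary screen active and over 50% activation in each of two duplicate runs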); conditions: Fluo4 calcium fluorescence, at 1 µM; active compounds read high
[3] = test system: TRPC4 (transient receptor potential cation channel C4 beta), mouse; assay: positive allosteric modulators of mouse TRPC4, confirmation, cell-based, second round, Fluo-4, HEK293 TRPC4beta/mu-opioid, 1 µM (AID 2554;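 active means primary screen hit whose fluorescence ratio, in both repeats, exceeds the weak agonist control mean by 3 SD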); conditions: DAMGO EC20, Fluo-4 calcium flux, at 1 µM; active compounds read high
[4] = test system: TRPC4 beta (transient receptor potential cation channel C4), mouse; assay: positive allosteric modulators of mouse TRPC4, confirmation, cell-based, Fluo-4, HEK293 TRPC4beta/mu-opioid (AID 2555;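 active means primary screen hit whose calcium fluorescence ratio, in both repeats, exceeds the weak agonist control mean by 3 SD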); conditions: DAMGO EC20, Fluo-4 calcium flux, at 10 µM; active compounds read high
[5] = target: Short transient receptor potential channel 4 (Mus musculus) (UniProt Q9QUQ5); assay: inhibitors of mouse TRPC4 channel, confirmation, cell-based, Fluo4, HEK293 TRPC4beta/mu-opioid (AID 2636;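 active means calcium signal cut by more than 3 SD below the full-agonist control yet still positive, in both repeats and the earlier primary screen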); conditions: DAMGO, Fluo4 calcium flux, at 10 µM; active compounds read high
[6] = target: Short transient receptor potential channel 4 (Mus musculus) (UniProt Q9QUQ5); assay: inhibitors of mouse TRPC4 channel, confirmation, cell-based, second round, Fluo4, HEK293 TRPC4beta/mu-opioid, 1 µM (AID 2637;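 active means calcium signal ratio cut to more than 3 SD under the fully stimulated control mean yet still positive, in both repeats and the primary screen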); conditions: Fluo4 calcium flux, DAMGO, at 1 µM; active compounds read high
[7] = target: Short transient receptor potential channel 4 (Mus musculus) (UniProt Q9QUQ5); assay: mouse TRPC4 channel activators, dose response, cell-based, HEK293 TRPC4/mu-opioid, Fluo-4 calcium (AID 434937;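 active means primary screen activator hit with a dose response curve and TRPC4 channel activation at any tested dose; inactive means no activation, no dose response, or not a primary hit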)
[8] = target: Short transient receptor potential channel 4 (Mus musculus) (UniProt Q9QUQ5); assay: TRPC4 positive allosteric modulators, dose response, cell-based, HEK293 TRPC4/mu-opioid, Fluo-4 calcium, EC20 DAMGO (AID 434941;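 active means earlier screen potentiator hit that boosts the TRPC4 ion channel at some dose, with a dose response; inactive means no potentiation, no dose response, or not a prior hit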;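 further: calcium entry triggered by an EC20 dose of DAMGO at the co-expressed mu-opioid receptor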)
[9] = target: Short transient receptor potential channel 4 (Mus musculus) (UniProt Q9QUQ5); assay: mouse TRPC4 channel inhibitors, dose response, cell-based, HEK293 TRPC4/mu-opioid, Fluo-4 calcium (AID 434942)
[10] = target: Short transient receptor potential channel 6 (Mus musculus) (UniProt Q61143); assay: inhibition of mouse TRPC6 channel, confirmation, selectivity assay for TRPC4 inhibitor project, cell-based, HEK293, membrane potential dye, duplicate (AID 434948;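 active means active in primary screen and both duplicates, each dropping signal beyond three positive-control SD with fluorescence still positive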); conditions: HEK293 TRPC6, membrane potential dye fluorescence, at 10 µM, stimulated with maximal-effect acetylcholine; active compounds read high
[11] = target: Short transient receptor potential channel 6 (Mus musculus) (UniProt Q61143); assay: activation of mouse TRPC6 channel, confirmation, selectivity assay for TRPC4 activator project, cell-based, HEK293, membrane potential dye, duplicate (AID 434950;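 active means membrane potential signal rise above negative control mean plus 3 SD in both duplicates, also active in the earlier TRPC4 screen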); conditions: HEK293 TRPC6, membrane potential fluorescence, at 10 µM; active compounds read high
[12] = target: Short transient receptor potential channel 6 (Mus musculus) (UniProt Q61143); assay: TRPC6 potentiation by TRPC4 potentiator hits, confirmation, selectivity assay for TRPC4 potentiator project, HEK293 cells, membrane potential dye, duplicate (AID 434952;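 active means compound raising the membrane signal above positive-control mean plus 3 SD in both repeats, and a primary screen hit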); conditions: HEK293 TRPC6, membrane potential dye fluorescence, at 10 µM, maximal acetylcholine added after compound; active compounds read high
[13] = target: Short transient receptor potential channel 4 (Mus musculus) (UniProt Q9QUQ5); assay: calcium flux activators in TRPC4/5HT1a cells, counter-screen for TRPC4 activator project, cell-based, second counter screen, HEK293 TRPC4/5HT1a, Fluo-4 (AID 434977;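 active means calcium signal rise above buffer-control mean plus 5 SD in both duplicates, and also a hit in the primary screen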); conditions: Fluo-4 calcium flux, at 10 µM; active compounds read high
[14] = calcium flux inhibitors in TRPC4/5HT1a cells, confirmation, counter-screen for TRPC4 inhibitor project, cell-based, second counter screen, HEK293 TRPC4/5HT1a, Fluo-4 (AID 434978;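 active means primary screen active whose calcium signal fell more than 3 SD beyond the full-serotonin control mean in both duplicate plates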;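 further: serotonin given first at submaximal then at maximal dose after compound preincubation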); conditions: Fluo-4 calcium flux, at 10 µM, serotonin added to trigger calcium flux; active compounds read high
[15] = test system: TRPC4 (mouse), co-expressed with 5HT1a in HEK293; assay: calcium flux potentiators in TRPC4/5HT1a cells, confirmation, counter-screen for TRPC4 potentiator project, cell-based, second counter screen, HEK293 TRPC4/5HT1a, Fluo-4 (AID 434979;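 active means signal rise over 3 SD above mean of control wells given weak agonist, in both repeats and first screen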); conditions: Fluo-4 calcium flux, at 10 µM, serotonin added at its EC20 dose; active compounds read high
[16] = calcium flux activation in mu-opioid HEK293 cells, confirmation, counter-screen for TRPC4 activator project, cell-based, HEK293 mu-opioid receptor line (AID 449723;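 active means hit in primary screen, with calcium signal over 5 SD above buffer well mean in both duplicates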;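 further: counter screen cells carry the mu-opioid receptor alone and lack TRPC4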); conditions: Fluo-4 calcium fluorescence, at 10 µM; active compounds read high
[17] = calcium flux enhancement in mu-opioid HEK293 cells, confirmation, counter-screen for TRPC4 allosteric potentiator project, cell-based, HEK293 mu-opioid receptor line (AID 449724;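 active means calcium signal rise more than 3 SD above the low-dose agonist control mean, in both duplicate plates and the primary screen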); conditions: Fluo-4 calcium flux, at 10 µM, compound added before EC20 DAMGO stimulus; active compounds read high
[18] = thallium flux activation in parental CHO cells, counter-screen for KCNQ1 potentiator project (AID 493006;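 active means duplicate-averaged activation above buffer control mean plus 5 SD of those controls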;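 on activation: fluorescence ratio of max minus min over baseline after K+ and Tl+ depolarization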); conditions: parental CHO-K1 cells, FluxOR thallium flux, at 10 µM; active compounds read high
[19] = target: Potassium voltage-gated channel subfamily KQT member 1 (Homo sapiens) (UniProt P51787); assay: KCNQ1 potassium channel potentiators, confirmation, FluxOR thallium flux, CHO cells, duplicates (AID 493007;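 active means potentiation averaged over duplicate wells exceeding buffer-only control mean by more than 3 SD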;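 on outcome: cells depolarized by a potassium plus thallium sulfate stimulus after compound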;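 on potentiation: 0% = buffer-only wells and 100% = R-L3 activator control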); conditions: KCNQ1 cell line, FluxOR thallium flux fluorescence, at 10 µM; active compounds read high, % of reference activator effect, buffer zero
[20] = target: Potassium voltage-gated channel subfamily KQT member 2 (Rattus norvegicus) (UniProt O88943); assay: rat KCNQ2 channel potentiation, selectivity assay for KCNQ1 potentiator project, KCNQ2-CHO-K1 cells (AID 493009;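 active means mean duplicate potentiation above the buffer control mean plus 5 SD of buffer wells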;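 further: assay conditions were tuned for KCNQ1 rather than KCNQ2 modulators; signal is max minus min fluorescence divided by baseline after thallium stimulus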); conditions: FluxOR thallium flux fluorescence, at 10 µM; active compounds read high, scaled: buffer 0, activator control 100
Chain of Potassium voltage-gated channel subfamily KQT member 2 (Rattus norvegicus) (O88943 whole entry, looked up): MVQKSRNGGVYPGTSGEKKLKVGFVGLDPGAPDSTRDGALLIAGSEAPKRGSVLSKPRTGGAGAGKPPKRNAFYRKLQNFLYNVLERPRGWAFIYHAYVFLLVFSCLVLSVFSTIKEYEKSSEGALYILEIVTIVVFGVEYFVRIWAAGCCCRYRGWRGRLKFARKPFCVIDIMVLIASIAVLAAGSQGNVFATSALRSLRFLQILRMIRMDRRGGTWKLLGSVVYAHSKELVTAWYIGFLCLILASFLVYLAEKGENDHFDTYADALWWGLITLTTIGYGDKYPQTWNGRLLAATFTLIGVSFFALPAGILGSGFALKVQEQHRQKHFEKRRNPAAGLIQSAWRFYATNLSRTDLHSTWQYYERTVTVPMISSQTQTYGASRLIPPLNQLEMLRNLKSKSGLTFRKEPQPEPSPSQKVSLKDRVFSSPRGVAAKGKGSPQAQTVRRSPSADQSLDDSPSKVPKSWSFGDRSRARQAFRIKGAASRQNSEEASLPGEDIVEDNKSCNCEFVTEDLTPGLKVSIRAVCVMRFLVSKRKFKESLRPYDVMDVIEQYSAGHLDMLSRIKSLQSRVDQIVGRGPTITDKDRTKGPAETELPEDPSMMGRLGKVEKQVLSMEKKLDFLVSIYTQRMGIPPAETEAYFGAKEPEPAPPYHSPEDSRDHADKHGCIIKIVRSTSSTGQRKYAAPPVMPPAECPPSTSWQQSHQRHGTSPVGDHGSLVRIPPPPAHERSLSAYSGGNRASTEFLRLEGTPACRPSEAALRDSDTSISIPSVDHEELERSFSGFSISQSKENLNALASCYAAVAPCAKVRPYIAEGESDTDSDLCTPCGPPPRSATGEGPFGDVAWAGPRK

Chain of Short transient receptor potential channel 6 (Mus musculus) (Q61143 whole entry, looked up): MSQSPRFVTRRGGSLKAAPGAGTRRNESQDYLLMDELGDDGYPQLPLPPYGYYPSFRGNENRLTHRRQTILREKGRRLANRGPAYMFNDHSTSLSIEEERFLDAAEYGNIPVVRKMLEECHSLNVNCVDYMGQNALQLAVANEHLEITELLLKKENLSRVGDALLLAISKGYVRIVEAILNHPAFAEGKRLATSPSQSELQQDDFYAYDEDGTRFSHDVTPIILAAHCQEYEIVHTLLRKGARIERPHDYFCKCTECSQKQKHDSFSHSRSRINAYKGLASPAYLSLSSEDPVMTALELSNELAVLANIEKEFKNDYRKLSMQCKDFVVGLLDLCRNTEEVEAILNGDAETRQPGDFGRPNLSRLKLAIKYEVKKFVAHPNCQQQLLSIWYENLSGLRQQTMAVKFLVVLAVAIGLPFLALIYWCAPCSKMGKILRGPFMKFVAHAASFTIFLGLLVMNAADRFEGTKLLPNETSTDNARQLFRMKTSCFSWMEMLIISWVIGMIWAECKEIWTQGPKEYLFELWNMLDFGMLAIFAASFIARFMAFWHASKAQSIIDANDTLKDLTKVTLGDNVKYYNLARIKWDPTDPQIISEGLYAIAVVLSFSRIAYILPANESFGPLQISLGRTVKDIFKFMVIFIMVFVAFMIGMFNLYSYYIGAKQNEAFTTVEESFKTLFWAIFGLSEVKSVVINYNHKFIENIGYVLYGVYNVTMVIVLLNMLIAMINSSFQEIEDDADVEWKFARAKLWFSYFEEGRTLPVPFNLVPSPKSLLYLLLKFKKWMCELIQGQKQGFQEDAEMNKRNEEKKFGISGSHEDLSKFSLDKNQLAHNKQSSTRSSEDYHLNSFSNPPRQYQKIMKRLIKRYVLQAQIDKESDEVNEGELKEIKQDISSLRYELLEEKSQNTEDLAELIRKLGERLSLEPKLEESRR
Chain of Potassium voltage-gated channel subfamily KQT member 1 (Homo sapiens) (P51787 whole entry, looked up): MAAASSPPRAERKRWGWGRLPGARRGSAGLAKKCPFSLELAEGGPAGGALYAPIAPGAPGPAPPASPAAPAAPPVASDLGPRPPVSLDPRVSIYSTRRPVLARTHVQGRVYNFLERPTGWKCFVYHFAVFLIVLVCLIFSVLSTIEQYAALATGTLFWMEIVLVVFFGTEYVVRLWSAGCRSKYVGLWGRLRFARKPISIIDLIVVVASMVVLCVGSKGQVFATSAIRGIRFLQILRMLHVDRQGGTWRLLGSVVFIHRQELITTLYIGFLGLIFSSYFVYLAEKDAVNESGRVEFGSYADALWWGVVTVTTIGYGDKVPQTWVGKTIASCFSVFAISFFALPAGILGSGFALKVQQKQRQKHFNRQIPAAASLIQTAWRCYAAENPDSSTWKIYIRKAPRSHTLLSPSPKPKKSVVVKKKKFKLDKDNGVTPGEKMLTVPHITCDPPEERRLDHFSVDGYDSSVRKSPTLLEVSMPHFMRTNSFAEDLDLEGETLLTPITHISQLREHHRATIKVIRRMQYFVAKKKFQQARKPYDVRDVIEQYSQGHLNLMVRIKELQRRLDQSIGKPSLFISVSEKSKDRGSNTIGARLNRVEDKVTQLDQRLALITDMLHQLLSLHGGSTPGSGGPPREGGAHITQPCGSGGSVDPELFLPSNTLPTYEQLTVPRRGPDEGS
Chain of Short transient receptor potential channel 4 (Mus musculus) (Q9QUQ5 whole entry, looked up): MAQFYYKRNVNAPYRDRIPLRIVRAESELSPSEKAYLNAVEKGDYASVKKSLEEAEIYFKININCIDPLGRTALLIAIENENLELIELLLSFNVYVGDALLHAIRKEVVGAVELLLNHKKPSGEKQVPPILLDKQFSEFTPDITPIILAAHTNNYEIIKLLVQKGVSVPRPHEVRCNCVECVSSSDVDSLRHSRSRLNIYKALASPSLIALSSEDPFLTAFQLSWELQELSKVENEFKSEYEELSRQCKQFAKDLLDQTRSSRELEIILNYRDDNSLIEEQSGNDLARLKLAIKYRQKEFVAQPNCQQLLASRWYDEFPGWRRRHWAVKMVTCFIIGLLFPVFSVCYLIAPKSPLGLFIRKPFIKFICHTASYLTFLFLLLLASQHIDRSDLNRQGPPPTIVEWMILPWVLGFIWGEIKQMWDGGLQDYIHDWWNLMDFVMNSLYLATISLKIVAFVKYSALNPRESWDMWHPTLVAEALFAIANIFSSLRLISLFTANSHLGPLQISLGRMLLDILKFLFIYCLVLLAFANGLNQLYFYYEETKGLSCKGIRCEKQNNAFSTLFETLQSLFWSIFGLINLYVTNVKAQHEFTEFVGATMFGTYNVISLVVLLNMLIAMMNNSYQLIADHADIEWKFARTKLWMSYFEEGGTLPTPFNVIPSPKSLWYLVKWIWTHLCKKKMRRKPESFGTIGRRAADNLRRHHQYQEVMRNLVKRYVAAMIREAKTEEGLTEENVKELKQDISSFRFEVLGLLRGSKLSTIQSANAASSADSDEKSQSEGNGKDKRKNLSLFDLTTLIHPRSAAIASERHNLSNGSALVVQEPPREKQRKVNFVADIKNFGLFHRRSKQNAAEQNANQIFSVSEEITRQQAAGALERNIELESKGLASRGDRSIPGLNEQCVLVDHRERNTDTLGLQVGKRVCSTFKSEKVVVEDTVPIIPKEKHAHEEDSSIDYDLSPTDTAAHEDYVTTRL

CN(C)C(CNC(=O)c1ccc(S(=O)(=O)NCc2ccco2)cc1)c1ccccc1 (stereo not given)
inactive: outcome [1] | outcome [2] | outcome [3] | outcome [4] | outcome [5] | outcome [6] | outcome [7] | outcome [8] | outcome [9] | outcome [10] | outcome [11] | outcome [12] | outcome [13] | outcome [14] | outcome [15] | outcome [16] | outcome [17]

CCCc1nc2oc3c(NCCCN(C)C)ncnc3c2c2c1CCCC2
inactive: outcome [1] | outcome [2] | outcome [3] | outcome [4] | outcome [5] | outcome [6] | outcome [7] | outcome [8] | outcome [9] | outcome [10] | outcome [11] | outcome [12] | outcome [13] | outcome [14] | outcome [15] | outcome [16] | outcome [17] | outcome [18] | outcome [19] | outcome [20]

CCOC(=O)CSc1nc2ccccc2c(=O)n1C1CCCC1
inactive: outcome [1] | outcome [2] | outcome [3] | outcome [4] | outcome [5] | outcome [6] | outcome [7] | outcome [8] | outcome [9] | outcome [10] | outcome [11] | outcome [12] | outcome [13] | outcome [14] | outcome [15] | outcome [16] | outcome [17]

CC(C)NS(=O)(=O)c1ccc(NC(=O)C(C)Oc2ccc(C(=O)c3ccccc3)cc2)cc1 (stereo not given)
active: potentiation [4] 36% | potentiation [15] 30.1%
inactive: outcome [1] | outcome [2] | outcome [3] | outcome [5] | outcome [6] | outcome [7] | outcome [8] | outcome [9] | outcome [10] | outcome [11] | outcome [12] | outcome [13] | outcome [14] | outcome [16] | outcome [17] | outcome [18] | outcome [19] | outcome [20]

COc1cc(NC(=O)CSc2ncnc3sc4c(c23)CCC(C)C4)c(C(=O)O)cc1OC (stereo not given)
inactive: outcome [1] | outcome [2] | outcome [3] | outcome [4] | outcome [6] | outcome [7] | outcome [8] | outcome [9] | outcome [10] | outcome [11] | outcome [12] | outcome [13] | outcome [14] | outcome [15] | outcome [16] | outcome [17]
active: inhibition [5] 91% | activation [18] 450% | potentiation [19] 297% | potentiation [20] 506%

COc1ccc(F)cc1C(=O)C1CCCN(Cc2cccn2-c2ccccn2)C1 (stereo not given)
inactive: outcome [1] | outcome [2] | outcome [3] | outcome [4] | outcome [5] | outcome [6] | outcome [7] | outcome [8] | outcome [9] | outcome [10] | outcome [11] | outcome [12] | outcome [13] | outcome [14] | outcome [15] | outcome [16] | outcome [17]

O=C1C=CC(=O)N1CCNc1ncc(C(F)(F)F)cc1Cl
inactive: outcome [1] | outcome [2] | outcome [3] | outcome [4] | outcome [5] | outcome [6] | outcome [7] | outcome [8] | outcome [9] | outcome [10] | outcome [11] | outcome [12] | outcome [13] | outcome [14] | outcome [15] | outcome [16] | outcome [17] | outcome [18] | outcome [20]
active: potentiation [19] 77.5%

CN(C)S(=O)(=O)N1CCC(CCCC2CCN(S(=O)(=O)N(C)C)CC2)CC1
inactive: outcome [1] | outcome [2] | outcome [3] | outcome [5] | outcome [6] | outcome [7] | outcome [8] | outcome [9] | outcome [10] | outcome [11] | outcome [12] | outcome [13] | outcome [14] | outcome [16] | outcome [17]
active: potentiation [4] 11% | potentiation [15] 8.71% | activation [18] 228% | potentiation [19] 99.5% | potentiation [20] 288%

COc1cc(C2(c3ccc(O)c(OC)c3)C(=O)Nc3c(C)cc(Br)cc32)ccc1O
inactive: outcome [1] | outcome [2] | outcome [3] | outcome [5] | outcome [6] | outcome [7] | outcome [8] | outcome [9] | outcome [10] | outcome [11] | outcome [12] | outcome [13] | outcome [14] | outcome [16] | outcome [17] | outcome [20]
active: potentiation [4] 22% | potentiation [15] 71.7% | activation [18] 168% | potentiation [19] 36.5%

COc1ccccc1N1CCN(Cc2cc(=O)c(OCC(=O)NC3CCCC3)co2)CC1
inactive: outcome [1] | outcome [2] | outcome [3] | outcome [4] | outcome [5] | outcome [6] | outcome [7] | outcome [8] | outcome [9] | outcome [10] | outcome [11] | outcome [12] | outcome [13] | outcome [14] | outcome [15] | outcome [16] | outcome [17]

COc1ccc(NS(=O)(=O)c2ccc3ccccc3c2)c2ncccc12
active: potentiation [19] 49% | potentiation [20] 172%
inactive: outcome [1] | outcome [2] | outcome [3] | outcome [4] | outcome [5] | outcome [6] | outcome [7] | outcome [8] | outcome [9] | outcome [10] | outcome [11] | outcome [12] | outcome [13] | outcome [14] | outcome [15] | outcome [16] | outcome [17] | outcome [18]

Cc1ccc2c(c1)C1CN(C)CCC1N2C(=S)NC(=O)c1ccc(Br)cc1 (stereo not given)
active: potentiation [4] 15% | potentiation [15] 23.8% | activation [18] 170% | potentiation [19] 41% | potentiation [20] 200%
inactive: outcome [1] | outcome [2] | outcome [3] | outcome [5] | outcome [6] | outcome [7] | outcome [8] | outcome [9] | outcome [10] | outcome [11] | outcome [12] | outcome [13] | outcome [14] | outcome [16] | outcome [17]

CCCCNC(=O)/C(C#N)=C/c1ccc(F)cc1F
active: potentiation [4] 9%
inactive: outcome [1] | outcome [2] | outcome [3] | outcome [5] | outcome [6] | outcome [7] | outcome [8] | outcome [9] | outcome [10] | outcome [11] | outcome [12] | outcome [13] | outcome [14] | outcome [15] | outcome [16] | outcome [17]
